From PubChem BioAssay AID1903 (Southern Research Specialized Biocontainment Screening …, 2009) come the findings set out here.

In all, about 310,000 compounds went through this assay and about 1,200 (0.39%) were called active. Only a sample is shown. Results with a measured potency or affinity are listed apart. A number with no mark means an inactive call. The rule behind the calls is not given here.

Chain of Large T antigen (Simian virus 40) (P03070 whole entry, looked up): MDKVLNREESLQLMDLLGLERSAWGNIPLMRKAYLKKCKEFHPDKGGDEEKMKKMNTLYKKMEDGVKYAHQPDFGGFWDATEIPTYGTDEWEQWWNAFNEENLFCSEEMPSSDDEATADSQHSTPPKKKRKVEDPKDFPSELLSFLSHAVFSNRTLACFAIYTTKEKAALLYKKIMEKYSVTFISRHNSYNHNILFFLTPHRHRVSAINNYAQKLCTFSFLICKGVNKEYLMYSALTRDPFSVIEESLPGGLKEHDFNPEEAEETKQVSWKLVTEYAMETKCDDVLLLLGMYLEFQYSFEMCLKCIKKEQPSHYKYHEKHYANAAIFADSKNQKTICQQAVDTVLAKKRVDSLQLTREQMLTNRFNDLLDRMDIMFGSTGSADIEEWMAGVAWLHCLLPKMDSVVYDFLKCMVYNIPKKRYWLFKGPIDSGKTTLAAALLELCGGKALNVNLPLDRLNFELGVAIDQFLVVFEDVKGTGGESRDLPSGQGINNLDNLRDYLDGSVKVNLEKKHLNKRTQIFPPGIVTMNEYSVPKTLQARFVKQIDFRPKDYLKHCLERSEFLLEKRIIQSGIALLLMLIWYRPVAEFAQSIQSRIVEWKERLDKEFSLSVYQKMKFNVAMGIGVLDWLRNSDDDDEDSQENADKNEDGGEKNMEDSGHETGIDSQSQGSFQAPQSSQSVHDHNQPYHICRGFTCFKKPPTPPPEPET

This test concerns the target Large T antigen (Simian virus 40) (UniProt P03070). Kind of test: TAg ATPase/helicase activity blockers – biochemical (AID 1903). To be noted: SV40 large T antigen ATPase/helicase inhibition assay; at 20 µM; active compounds read high.
Regarding `O=C(CSc1nc2c(c(=O)[nH]1)CCC2)Nc1ccc(F)cc1`, the inhibition (as a rule, the relative decrease from the control value, in per cent) is 22%.

In the case of `Cc1cc(C)c2c(=O)[nH]c(SCC(=O)Nc3ccc(N(C)C)cc3)nc2n1`, the inhibition was 31.4%.

With `CCN(c1ccc(NC(=O)CSc2nnc3nc(C)cc(C)n23)cc1)C(C)C`, the inhibition was 36%.

For the compound `CCc1nc(SCC(=O)Nc2ccc(N(C)C)cc2)c2ccccc2n1`, the inhibition was 18.1%.

For `CCN(CC)c1ccc(NC(=O)CSc2nc(C)cc(=O)[nH]2)cc1`, the inhibition is 35.5%.

`Cc1cc(C)n2c(SCC(=O)Nc3ccc(F)cc3)nnc2n1`: the inhibition was 8.2%.

`CC(C)c1ccc(NC(=O)CSc2nc3c(c(=O)[nH]2)CCC3)cc1`: the inhibition is 10.4%.

Turning to `CC(=O)Nc1ccc(NC(=O)CSc2nc3nc(C)cc(C)c3c(=O)[nH]2)cc1`, the inhibition was 9.68%.

On to `Cc1ccc([N+](=O)[O-])cc1NC1CC(O)C(CO)O1` (stereo not drawn), for which the inhibition was 3.41%.

For `CN(C)CCN(C(=O)c1ccc(S(=O)(=O)N2CCc3ccccc32)cc1)c1nc2ccc(F)cc2s1`, the inhibition is 14.4%.

For the compound `Cc1ccc(S(=O)(=O)/C(C#N)=C/c2c(N3CC(C)OC(C)C3)nc3c(C)cccn3c2=O)cc1` (stereo not drawn), the inhibition was 23.9%.

Consider `COc1cc2c(cc1OC)CN(C(=O)/C=C/c1cc(OC)c(OC)c(OC)c1)CC2`, for which the inhibition was 7.46%.

Regarding `O=C(N/N=C/c1ccc(OC(=O)c2ccco2)cc1)c1ccncc1`, the inhibition is 15.9%.

Take `O=C(N/N=C\c1ccc(OC(=O)c2ccco2)cc1)c1ccc(Cl)cc1`: the inhibition is 11.3%.

Regarding `C=CCc1ccccc1OCC(O)Cn1ccnc1C` (stereo not drawn), the inhibition is 10.2%.

On to `CC(C)c1cc(=O)oc2c3c4c(cc12)CCCN4CCC3`, for which the inhibition was 4.43%.

Consider `O=c1ccc2cc3c4c(c2o1)CCCN4CCC3`, for which the inhibition is 3.45%.

On to `CCc1ccc(NC(=O)[C@H](NC(=O)[C@@H]2Cc3ccccc3CN2)c2ccccc2)cc1`, for which the inhibition is 7.36%.

Consider `CCCc1c(C(=O)N/N=C/C(C)=C/c2ccccc2)nnn1-c1nonc1N`, for which the inhibition is 15.4%.

Consider `O=C(Cn1nnc(-c2ccc(NC(=O)c3ccccc3F)cc2)n1)NCc1ccc(F)cc1`, for which the inhibition is 16.3%.

On to `CCCc1nnc(NC(=O)Cn2c(=O)oc3ccccc32)s1`, for which the inhibition is 3.95%.

With `CCc1nnc(NC(=O)Cn2c(=O)oc3ccccc32)s1`, the inhibition is 1.21%.

For `N/C(=N\NS(=O)(=O)c1ccccc1)c1ccccn1`, the inhibition is 16.4%.

As for `Cc1nnc(NC(=O)CSc2nnc(C)n2Cc2ccccc2)s1`, the inhibition is -83.7%.

Consider `COC(=O)Nc1ccc([N+](=O)[O-])cc1OC`, for which the inhibition is 3%.

For the compound `COc1ccc(OC(=O)Nc2ccc([N+](=O)[O-])cc2OC)cc1`, the inhibition is 0.1%.

As for `COc1cccc(/C=N/Nc2ncnc3c2ncn3Cc2ccccc2)c1O`, the inhibition is 18.1%.

For `Oc1cccc(/C=N/Nc2ncnc3c2ncn3Cc2ccccc2)c1`, the inhibition was 10.2%.

On to `CCc1nn(CC(=O)N2CCC(C(N)=O)CC2)c(=O)c2cc3occc3n12`, for which the inhibition is 5.76%.

In the case of `CCCCC(=O)N1C/C=C\[C@H](c2ccc(OC)cc2)N(Cc2ccc(F)cc2)C(=O)[C@@H]1C`, the inhibition was -1.49%.

With `Cc1c(C(=O)OCC(=O)NCc2ccccc2)oc2ccccc12`, the inhibition is 13.4%.

Turning to `COC(=O)c1ccccc1NC(=O)c1cnn2c(C)cc(C)nc12`, the inhibition was -5.22%.

In the case of `O=C(O)c1ccc(-n2c(/C=C/c3ccccc3)nc3ccccc3c2=O)cc1`, the inhibition was 13.9%.

As to `CCn1c(/C=C/c2ccc(O)cc2)nc2ccccc2c1=O`, the inhibition is 26.9%.

With `COc1ccc(/C=C/c2nc3ccccc3c(=O)n2-c2cccc(C(=O)O)c2)cc1`, the inhibition was 12.5%.

As for `CCn1c(/C=C/c2cc(Br)ccc2O)nc2ccccc2c1=O`, the inhibition was 27%.

On to `CC(C)c1ccc(NC(=O)CSc2nc(-c3ccccc3F)nc3nc[nH]c23)cc1`, for which the inhibition was 3.55%.

On to `CCOc1ccc(CCNC(=O)CCC(=O)Nc2ccc3nc(N4CCN(C)CC4)cc(C)c3c2)cc1OCC`, for which the inhibition was 2.93%.

As for `O=C(CN1CCCCC1)N1c2ccccc2CCc2ccccc21`, the inhibition was 0.59%.

As for `O=C(CCl)N1c2ccccc2CCc2ccccc21`, the inhibition is 8.1%.

Take `Cc1cc(NS(=O)(=O)Cc2ccccc2)no1`: the inhibition is 3.2%.

As to `CCCN(C(=O)c1ccc(N(C)S(=O)(=O)c2ccc(C)cc2)cc1)C1CCS(=O)(=O)C1` (stereo not drawn), the inhibition was 11%.

With `Cc1ccc(C)c(NS(=O)(=O)c2ccc(OCC(=O)N3CCOCC3)cc2)c1`, the inhibition is 4.78%.

Turning to `COc1cc(C(=O)OCCN2CCCCC2)ccc1O`, the inhibition is 29.6%.

On to `COc1cc(C(=S)N2CCCCC2)ccc1O`, for which the inhibition is 29.3%.

Consider `O=C(NCCOc1ccccc1)C1CCC(=O)N(CCc2ccccn2)C1` (stereo not drawn), for which the inhibition was 5.44%.

Consider `CN(C)c1ccc(C2/C(=C(/O)c3ccc(Br)cc3)C(=O)C(=O)N2C)cc1` (stereo not drawn), for which the inhibition is 8.15%.

As to `CC(C)C[C@H](NC(=O)[C@@H]1Cc2c([nH]c3ccccc23)C2c3ccccc3C(=O)N21)C(=O)NCC1CCCO1` (stereo partly drawn), the inhibition was 8.64%.

For `O=C1OCC/C1=C\c1ccccc1`, the inhibition is 6.44%.

Turning to `Cc1ccc(/C=C2\CCOC2=O)cc1`, the inhibition was 10.9%.

In the case of `CC(NC(=O)c1cc(S(=O)(=O)N2CCCC2)cn1C)c1ccccc1` (stereo not drawn), the inhibition was 5.41%.

As for `CN1C(C(=O)NCCc2cccs2)CC2Cn3c(nc4ccccc43)C21` (stereo not drawn), the inhibition is 21.1%.

On to `Nc1[nH]nc2nc3ccccc3cc12`, for which the inhibition is 36%.

As for `CCc1ccc2nc(N)sc2c1`, the inhibition was 9.15%.

With `Cc1cc2cc3c(=O)[nH]c(=O)[nH]c3nc2cc1C`, the inhibition was -1.5%.

Regarding `CC1(C)Cc2nc3n[nH]c(N)c3cc2CO1`, the inhibition was -1.93%.

On to `CCc1ccc2nc3nc(C)cc(C)c3c(N)c2c1`, for which the inhibition is 17.6%.

In the case of `Cc1ccc2cc3c(N)c4c(C)ccc(C)c4nc3nc2c1`, the inhibition is 1.71%.

In the case of `CCn1cc(CNC(=O)c2cc(-c3ccccc3OC)nc3ccccc23)c(C)n1`, the inhibition was 4.15%.

With `O=C(c1ccc(Cl)cc1)c1oc2ccccc2c1CS(=O)(=O)c1ccccc1`, the inhibition was 1.36%.

With `c1ccc(Oc2ccc3ccccc3n2)cc1`, the inhibition was 7.16%.

For the compound `COc1ccc(N(CC(=O)N2CCOCC2)S(C)(=O)=O)cc1OC`, the inhibition was 4.22%.

Take `CCCCn1c(=O)[nH]c(=O)c2c(C(=O)OCC)cc(-c3cccs3)nc21`: the inhibition was 4.89%.

In the case of `Cc1cc(NC(=O)c2cc(C(C)C)on2)nn1Cc1ccc(Cl)cc1`, the inhibition is -0.65%.

On to `COC(=O)c1[nH]c2cccc(OC)c2c1NC(=O)CCN1CCSCC1`, for which the inhibition is 2.77%.

For `CCN(CC)C(=O)C1CCC(CNS(=O)(=O)c2cccc3nsnc23)CC1` (stereo not drawn), the inhibition was 5.44%.

For `COc1ccccc1C(=O)NCCC(=O)Nc1nc2ccccc2[nH]1`, the inhibition was 10.6%.

Consider `CCCCN1C(=O)/C(=C(/C#N)C(=O)N2CCCC2)c2ccccc21`, for which the inhibition is 7.04%.

In the case of `CCOC(=O)/C(C#N)=C1/C(=O)N(Cc2ccccc2)c2ccccc21`, the inhibition was 11%.

For `O=C(CN1C(=O)C2CCCCC2C1=O)Nc1nc(-c2ccc(F)cc2)cs1` (stereo not drawn), the inhibition is 12.1%.

In the case of `COc1ccc(Nc2cccc(Cl)c2)c(C(=O)O)c1`, the inhibition is 33.4%.

For the compound `COc1ccc(Nc2ccccc2C(=O)O)cc1`, the inhibition was 31.6%.

Consider `COc1cc(/C=N/Nc2ccc(C(=O)O)cc2)ccc1O`, for which the inhibition is 29.4%.

As to `COc1ccc(/C=N/Nc2ccccn2)cc1OC`, the inhibition is 9.61%.

Turning to `COc1ccc(/C=N/Nc2cc(=O)n(C)c(=O)n2C)cc1OC`, the inhibition is 9.25%.

As for `COc1cc(/C=N/Nc2ccccn2)cc(OC)c1O`, the inhibition is 29.8%.

`COc1cc(/C=N/Nc2nc(C)cc(=O)[nH]2)ccc1O`: the inhibition is 35.4%.

Take `COc1ccc(/C=N/Nc2nc(=O)[nH]nc2C)cc1OC`: the inhibition was 13.7%.

In the case of `COc1ccc(/C=N/Nc2ccccn2)cc1O`, the inhibition is 36.9%.

`Cn1c(N/N=C\c2cccc(O)c2)cc(=O)n(C)c1=O`: the inhibition is -5.57%.

On to `CC(=O)c1sc(NC(=O)COc2ccccc2)nc1C`, for which the inhibition was 3.21%.

In the case of `CC(C)CCNC(=O)C(=O)Nc1cc2c3c(c1)CCC(=O)N3CCC2`, the inhibition was -2.67%.

For `COC(=O)c1ccc(CNC(=O)C23CC4CC(CC(C4)C2)C3)cc1`, the inhibition is -3.62%.

Take `CCCCc1oc2c(c(=O)c1C)C(=O)CC(c1ccccc1)C2` (stereo not drawn): the inhibition was 4.52%.

For `CCC(=O)N1CCN(c2ccc(NC(=O)c3ccc(C#N)cc3F)cc2Cl)CC1`, the inhibition is 6.06%.

As for `CCc1ccc(NC(=O)C(=O)N/N=C(\C)CC(=O)Nc2ccccn2)cc1`, the inhibition was 11.4%.

Turning to `CCC(NC(=O)c1ccc(C#CC2(O)CCCCC2)cc1)C(=O)O` (stereo not drawn), the inhibition is 8.73%.

Take `COc1cc(/C=N/Nc2ccccc2)ccc1O`: the inhibition is 27.7%.

Turning to `COc1ccc(OC)c(/C=N/Nc2nncn2/N=C/c2cc(OC)ccc2OC)c1`, the inhibition was 12.7%.

For the compound `Oc1ccc(/C=N/NC2=NCCCCC2)cc1`, the inhibition is 25.1%.

Consider `COc1ccc(/C=N/Nc2cc(C)nc3c(C)cccc23)cc1`, for which the inhibition was 4.3%.

For the compound `COc1ccc(/C=N/NC2=NCCCCC2)cc1`, the inhibition is -2.48%.

Consider `COc1cc(/C=N/Nc2nn3cnnc3c3ccccc23)ccc1O`, for which the inhibition was 8.69%.

On to `CCc1nnc(N/N=C/c2ccc(O)c(OC)c2)n1N`, for which the inhibition was 38%.

Consider `COc1cccc2c(N/N=C/c3ccccc3)cc(C)nc12`, for which the inhibition was 4.18%.

With `CCc1ccc(NC(=O)C2CCN(S(=O)(=O)c3ccc4c(c3)N(C(C)=O)CCO4)CC2)cc1`, the inhibition was -0.74%.

On to `Cc1ccc(S(=O)(=O)NCCCN2CCCC2)cc1`, for which the inhibition was 13.3%.

As to `c1ccc(CNc2nc3ccccc3n2CCN2CCOCC2)nc1`, the inhibition was 7.87%.
